Experimental data: PubChem BioAssay (NCI)
Compounds without any hit were thinned out: in the full panel of roughly 79,000, 15% have a hit. Values without a mark were called inactive. The source made the active and inactive calls. No stated cut-off is given here; in the data, active means growth inhibition above about 70%; inactive means the rest.

How the values were obtained:
[1] = NCI Yeast Anticancer Drug Screen. Data for the rad50 strain (AID 155);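 further: 0% = growth of vehicle-only cultures of the same strain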; details: S. cerevisiae rad50 strain growth inhibition, active compounds read high
How it was run: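 Cells are treated with compound, grown, and their growth is then scored against vehicle-only cultures of the same repair-deficient yeast strain.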

[2] = NCI Yeast Anticancer Drug Screen. Data for the mec2-1 strain (AID 157); details: S. cerevisiae mec2-1 strain, active compounds read high
How it was run: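 Compounds were applied to mec2-1 yeast cells. Their growth was then compared with that of vehicle-treated cultures to give growth inhibition.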

[3] = NCI Yeast Anticancer Drug Screen. Data for the sgs1 mgt1 strain (AID 161);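 further: 0% = growth of cultures given vehicle only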; details: S. cerevisiae sgs1 mgt1 strain, active compounds read high
How it was run: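 Yeast cells carrying a defined DNA-repair defect were exposed to test compounds. Growth inhibition was measured relative to vehicle-treated controls.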

[4] = NCI Yeast Anticancer Drug Screen. Data for the cln2 rad14 strain (AID 165);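 further: 0% = growth equal to vehicle treated cultures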; details: S. cerevisiae cln2 rad14 strain, active compounds read high
How it was run: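 Strain: cln2 rad14 yeast, altered in cell cycle control and DNA damage repair. Read-out: growth inhibition vs vehicle.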

[5] = NCI Yeast Anticancer Drug Screen. Data for the bub3 strain (AID 167); details: S. cerevisiae bub3 mutant strain, active compounds read high
How it was run: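 Part of a panel of yeast mutants defective in DNA damage repair or cell cycle regulation. Each strain is grown with compound, and inhibition is calculated relative to solvent-treated cultures.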

[6] = NCI Yeast Anticancer Drug Screen. Data for the mlh1 rad18 strain (AID 175); details: S. cerevisiae mlh1 rad18 strain growth inhibition, active compounds read high
How it was run: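 A repair-deficient yeast strain is exposed to test compound, and growth is scored relative to vehicle-treated controls.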

[7] = at 5.0 µM (retest, dose inferred, filed as 0.5)
[8] = at 50.0 µM (retest, dose inferred, filed as 5.0)

| Structure (SMILES) | growth inhibition [1, 7] | growth inhibition [1, 8] | growth inhibition ([1]; at 50.0 µM) | growth inhibition [2, 7] | growth inhibition [2, 8] | growth inhibition ([2]; at 50.0 µM) | growth inhibition [3, 7] | growth inhibition [3, 8] | growth inhibition ([3]; at 50.0 µM) | growth inhibition [4, 7] | growth inhibition [4, 8] | growth inhibition ([4]; at 50.0 µM) | growth inhibition [5, 7] | growth inhibition [5, 8] | growth inhibition ([5]; at 50.0 µM) | growth inhibition [6, 7] | growth inhibition [6, 8] | growth inhibition ([6]; at 50.0 µM) |
| --- | --- | --- | --- | --- | --- | --- | --- | --- | --- | --- | --- | --- | --- | --- | --- | --- | --- | --- |
| N#Cc1snc2sc(=O)sc12 | 99% (active) | 100% (active) | 99.5% (active) | 100% (active) | 99% (active) | 99.7% (active) | 100% (active) | 100% (active) | 99.5% (active) | 99% (active) | 100% (active) | 99.2% (active) | 100% (active) | 99% (active) | 99.2% (active) | 100% (active) | 99% (active) | 99.5% (active) |
| CC(=O)Nc1ccc2c(c1)/C(=N/O)c1ccccc1-2 | -5% | 76% (active) | 67.2% | -11% | 90% (active) | 42% | -1% | 89% (active) | 74.9% (active) | -11% | 56% | 64.5% | -3% | 77% (active) | 72.4% (active) | 17% | 92% (active) | 77.3% (active) |
| S=C(N/N=C/c1ccccn1)N1CCCCCC1 | 99% (active) | 100% (active) | 88.8% (active) | 98% (active) | 100% (active) | 92.8% (active) | 98% (active) | 99% (active) | 91.6% (active) | 97% (active) | 100% (active) | 92.8% (active) | 99% (active) | 100% (active) | 92.2% (active) | 99% (active) | 99% (active) | 88.8% (active) |
| CCCCC(=O)N/N=C/c1ccc([N+](=O)[O-])s1 | 9% | 93% (active) | 97% (active) | 7% | 94% (active) | 96% (active) | 8% | 95% (active) | 94.5% (active) | 1% | 38% | 90.8% (active) | -2% | 94% (active) | 95.7% (active) | 7% | 97% (active) | 97% (active) |
| CSc1ncccc1C(=O)[O][Sn]([c]1ccccc1)([c]1ccccc1)[c]1ccccc1 | 100% (active) | 99% (active) | 97.3% (active) | 100% (active) | 99% (active) | 97.9% (active) | 100% (active) | 99% (active) | 97.7% (active) | 99% (active) | 99% (active) | 86.7% (active) | 99% (active) | 99% (active) | 97.5% (active) | 99% (active) | 99% (active) | 96.8% (active) |
| CCC(c1ccc(O)c(C2CCCCC2)c1)C(CC)c1ccc(OC(=O)c2ccccc2)c(C2CCCCC2)c1 (configuration not stated) | 0% | -2% | -16.8% | -21% | 10% | -10.8% | -11% | 11% | -17.1% | -4% | -8% | 26.8% | 0% | -6% | 1.15% | -14% | -9% | -8.9% |
| c1ccc(NCCSc2nc3ccccc3s2)cc1 | 6% | 44% | 42.3% | 9% | 22% | 27.4% | 2% | 80% (active) | 26% | -21% | 43% | 8.55% | 24% | 70% (active) | 81.6% (active) | 8% | 77% (active) | 77.7% (active) |
| C[C@]12CCC3[C@@H](CC[C@@H]4c5nonc5CC[C@]34C)C1CCC(=O)N2 (some centres not stated) | 10% | 24% | 50.1% | 5% | 17% | -4.95% | 11% | 27% | 51.5% | 7% | 13% | -3.6% | 6% | 48% | 31.9% | 16% | 21% | 25.4% |
| O=C(O)C(Br)C(Br)c1ccccc1[N+](=O)[O-] (configuration not stated) | 15% | 81% (active) | 96.5% (active) | 8% | 60% | 89% (active) | 20% | 79% (active) | 95% (active) | 21% | 72% (active) | 77.2% (active) | 3% | 79% (active) | 96% (active) | 11% | 85% (active) | 92% (active) |
| CC1CC[N-]CC1.CC1CC[N-]CC1.CC1CC[N-]CC1.CC1CC[N-]CC1.CS(C)=O.CS(C)=O.[Cl-].[Cl-].[Cl-].[Cl-].[Pt+4].[Rh+3] | 65% | 96% (active) | 95.5% (active) | 58% | 98% (active) | 96.8% (active) | 66% | 98% (active) | 96.3% (active) | 44% | 97% (active) | 89.3% (active) | 52% | 96% (active) | 97.9% (active) | 69% | 97% (active) | 97% (active) |
| O=c1oc2cc(N=Cc3ccc4c(c3)OCO4)ccc2c2ccccc12 | -3% | 39% | 80.7% (active) | 1% | 24% | 8.65% | -7% | 4% | 0.25% | -17% | 8% | 1.2% | -4% | 5% | 25.6% | 2% | 42% | 24.9% |
| CC(=O)c1cc(-c2ccc(C)cc2)nc2c(C)cc(C)cc12 | 5% | 15% | 32.9% | 5% | 33% | 60.5% | 6% | 32% | -9.2% | 1% | 41% | 76.8% (active) | 10% | 40% | 95.2% (active) | 27% | 41% | 94.2% (active) |
| N#CC1=CN=C2C=CC=C3N=C(C(Cl)(Cl)Cl)N=C1N32 | 19% | 93% (active) | 49.9% | 7% | 97% (active) | 39.3% | 28% | 97% (active) | 87.2% (active) | 2% | 91% (active) | 14.8% | -1% | 89% (active) | 20.3% | 25% | 95% (active) | 76.8% (active) |
| COC(=O)c1ccc(/C=C/C2=CC(=O)C=CC2=O)cc1 | 30% | 44% | 29.6% | 27% | 41% | 36.5% | 27% | 57% | 78.2% (active) | 18% | 28% | 58.9% | 37% | 57% | 75.3% (active) | 29% | 57% | 84.1% (active) |
| CN(C)c1nc(NNS(=O)(=O)c2ccc(N)cc2)nc(N(C)C)n1 | 1% | -17% | -27.1% | 2% | -1% | 7.55% | 1% | -72% | -5.75% | 2% | -6% | 55% | -6% | -8% | -12.3% | -1% | 0% | 3.85% |
| O=C1OC(c2ccccc2)CC1Cc1ccccc1 (configuration not stated) | -10% | -15% | 1.7% | -32% | 3% | -0.25% | -2% | 8% | -12.9% | 9% | -5% | -6.55% | -2% | 6% | 29.1% | -17% | -21% | -33.8% |
| CS(=O)(=O)c1nc(Cl)c(Cl)c(C#N)c1Cl | 50% | 99% (active) | 98.3% (active) | 76% (active) | 99% (active) | 98.9% (active) | 66% | 99% (active) | 99.2% (active) | 23% | 99% (active) | 84.5% (active) | 88% (active) | 99% (active) | 99.2% (active) | 85% (active) | 99% (active) | 99% (active) |
| Cc1ccc(-n2cc(-c3ccc(Cl)cc3)c3c(N)ncnc32)cc1 | 37% | 95% (active) | 97.1% (active) | 15% | 97% (active) | 94.8% (active) | 60% | 94% (active) | 98.3% (active) | -3% | 96% (active) | 88.3% (active) | 14% | 97% (active) | 92% (active) | 30% | 95% (active) | 96.8% (active) |
| N=C(N)c1ccc2oc3ccc(C(=N)N)cc3c(=O)c2c1 | 8% | 65% | 57.8% | 3% | 70% (active) | 29.9% | 21% | 76% (active) | 65.5% | 11% | 65% | 71.8% (active) | -4% | 76% (active) | 38% | 10% | 77% (active) | 73.4% (active) |
